Results on six compounds are retold here after PubChem BioAssay.

Experiment [1] can be described thus: A549 cell viability effects, profiling panel, calcein-AM fluorescence, 48 h, basal (AID 1162). Also: test concentration not given here. Conditions: higher = more signal.
A short description of experiment [2]: adipocyte viability effects, profiling panel, cell-based, 3T3-L1 adipocytes, calcein-AM fluorescence, 48 h, basal (AID 1163). Also: test concentration not given here. To be noted: 3T3-L1 adipocytes viability, higher = more signal.
The nature of experiment [3]: HepG2 cell viability effects, profiling panel, calcein-AM fluorescence, 48 h, basal (AID 1164). Also: test concentration not given here. To be noted: higher = more signal.
The nature of experiment [4]: MM1S cell viability effects, profiling panel, calcein-AM fluorescence, 48 h, basal (AID 1165).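 Also: viability of MM1S multiple myeloma cells under basal unstimulated conditions; test concentration not given here.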 Conditions: higher = more signal.
The nature of experiment [5]: basal RPMI8226 viability, no added stimulus, profiling panel, cell-based, calcein-AM fluorescence, 48 h, PK04 Diversity Set (AID 1166).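 Also: cells grown under basal conditions without added stimulus; test concentration not given here.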 To be noted: RPMI8226 myeloma viability, higher = more signal.
Experiment [6] is described as follows: basal HepG2 mitochondrial membrane potential changes, profiling panel, cell-based, JC-1 fluorescence, 24 h, 100 nL compound (AID 1167). Also: test concentration not given here. Conditions: higher = more signal.
Experiment [7] can be described thus: basal 3T3-L1 adipocyte mitochondrial potential changes, profiling panel, cell-based, JC-1 fluorescence, 3T3-L1 adipocytes, 24 h, 100 nL compound (AID 1168). Also: test concentration not given here. Conditions: JC-1 mitochondrial fluorescence, higher = more signal, called active from +8 up or from −8 down.
Experiment [8] in a line: basal RPMI8226 mitochondrial membrane potential changes, profiling panel, cell-based, JC-1 fluorescence, 24 h, 100 nL compound (AID 1169). Also: test concentration not given here. Conditions: RPMI8226 myeloma, JC-1 mitochondrial potential fluorescence, higher = more signal.
The nature of experiment [9]: basal MM1S mitochondrial membrane potential changes, profiling panel, cell-based, JC-1 fluorescence, 24 h, 100 nL compound (AID 1170). Also: test concentration not given here. Conditions: higher = more signal.
The nature of experiment [10]: A549 lung cancer cell viability effects, profiling panel, resazurin fluorescence, 24 h, PK04 Diversity Set (AID 1171). Also: test concentration not given here. To be noted: higher = more signal, called active from +8 up or from −8 down.
A short description of experiment [11]: HepG2 liver cancer cell viability effects, profiling panel, resazurin fluorescence, 24 h, PK04 Diversity Set (AID 1172). Also: test concentration not given here. To be noted: higher = more signal.
The nature of experiment [12]: basal S. cerevisiae growth modulation, no modifier, primary screen, OD600, strain BY4716, 24 h, basal condition (AID 1173). Conditions: OD600, 24 h, higher = more signal, called active from +8 up or from −8 down.
A short description of experiment [13]: MM1S myeloma cell viability, profiling panel, resazurin fluorescence, basal, 24 h, PK04 Diversity Set (AID 1174).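 Also: MM1S multiple myeloma cell line; test concentration not given here.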 To be noted: higher = more signal, called active from +8 up or from −8 down. For orientation: Resazurin is reduced to fluorescent resorufin, in cell work by metabolically active cells.
Experiment [14] addresses Dihydroorotate dehydrogenase (quinone), mitochondrial (Plasmodium falciparum (isolate 3D7)) (UniProt Q08210). Put plainly: PfDHODH enzyme inhibitors, primary screen, biochemical, C-terminal His tag, absorbance 600 nm (AID 1175).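 Also: recombinant parasite enzyme with a five histidine tag at its C terminus; test concentration not given here.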 Conditions: DCIP absorbance 600 nm, higher = more signal, called active from +8 up or from −8 down.
A short description of experiment [15]: P. aeruginosa biofilm formation inhibitors, primary screen, strain PAO1, LB-PBS medium, absorbance 600 nm (AID 1176). Also: test concentration not given here. Conditions: P. aeruginosa PAO1 growth/biofilm, A600, 12 h; higher = more signal.
Experiment [16] in a line: S. cerevisiae RM11-1a growth modifiers, primary screen, strain RM11-1a, OD600, basal, 24 h (AID 1177).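 Also: cultures grown under basal conditions with no added stressor; test concentration not given here.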 Conditions: OD600, 24 h, higher = more signal, called active from +8 up or from −8 down.
A short description of experiment [17]: E. coli acrAB mutant growth effects, primary screen, E. coli filamentation inducers, strain DRC39, OD650, 24 h (AID 1178).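 Also: growth measured as culture turbidity by optical density at 650 nm; test concentration not given here.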 Conditions: higher = more signal, called active from +8 up or from −8 down.
A short description of experiment [18]: E. coli acrAB mutant growth effects, primary screen, E. coli filamentation inducers, strain DRC39, OD650, 48 h (AID 1179).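 Also: screen aims at cell division blockers that make cells filament.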 To be noted: E. coli DRC39 delta-acrAB growth, higher = more signal, called active from +8 up or from −8 down.
Experiment [19] can be described thus: RPMI8226 myeloma cell viability, profiling panel, resazurin fluorescence, basal, 24 h, PK04 Diversity Set (AID 1180).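 Also: RPMI8826 multiple myeloma cell line at 5000 cells per well; test concentration not given here.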 Conditions: higher = more signal.
Experiment [20] addresses E3 ubiquitin-protein ligase XIAP (Homo sapiens) (UniProt P98170). Nature of the experiment: XIAP binders, primary screen, biophysical, small-molecule microarray, fluorescence 635 nm (AID 1181).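 Also: score merges 667 nm emission and signal to noise over triplicate slides.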 Conditions: small-molecule microarray binding, higher = more signal.

Several values for one entry are separate records, joined by “and”; a condition that tells them apart may be missing. Identical values can stand only once. Activity calls are given as the source filed them. Unless noted, no rule for the calls is given here.

Dihydroorotate dehydrogenase (quinone), mitochondrial (Plasmodium falciparum (isolate 3D7)), sequence (Q08210 whole entry, looked up): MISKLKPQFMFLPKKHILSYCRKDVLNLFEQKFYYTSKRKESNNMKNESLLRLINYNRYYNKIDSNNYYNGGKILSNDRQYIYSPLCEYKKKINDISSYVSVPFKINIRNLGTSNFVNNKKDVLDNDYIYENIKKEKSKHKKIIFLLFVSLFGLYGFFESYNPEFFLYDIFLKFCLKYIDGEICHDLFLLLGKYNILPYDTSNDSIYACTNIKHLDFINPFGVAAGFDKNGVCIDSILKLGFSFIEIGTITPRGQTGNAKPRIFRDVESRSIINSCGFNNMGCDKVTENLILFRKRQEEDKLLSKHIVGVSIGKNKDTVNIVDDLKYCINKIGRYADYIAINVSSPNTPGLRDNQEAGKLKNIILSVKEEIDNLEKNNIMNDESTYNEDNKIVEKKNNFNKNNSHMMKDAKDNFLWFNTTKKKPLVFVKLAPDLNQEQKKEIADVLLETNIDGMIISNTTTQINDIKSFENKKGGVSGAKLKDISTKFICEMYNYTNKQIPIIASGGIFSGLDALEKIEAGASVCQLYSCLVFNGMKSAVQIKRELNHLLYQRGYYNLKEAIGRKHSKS
E3 ubiquitin-protein ligase XIAP (Homo sapiens), sequence (P98170 whole entry, looked up): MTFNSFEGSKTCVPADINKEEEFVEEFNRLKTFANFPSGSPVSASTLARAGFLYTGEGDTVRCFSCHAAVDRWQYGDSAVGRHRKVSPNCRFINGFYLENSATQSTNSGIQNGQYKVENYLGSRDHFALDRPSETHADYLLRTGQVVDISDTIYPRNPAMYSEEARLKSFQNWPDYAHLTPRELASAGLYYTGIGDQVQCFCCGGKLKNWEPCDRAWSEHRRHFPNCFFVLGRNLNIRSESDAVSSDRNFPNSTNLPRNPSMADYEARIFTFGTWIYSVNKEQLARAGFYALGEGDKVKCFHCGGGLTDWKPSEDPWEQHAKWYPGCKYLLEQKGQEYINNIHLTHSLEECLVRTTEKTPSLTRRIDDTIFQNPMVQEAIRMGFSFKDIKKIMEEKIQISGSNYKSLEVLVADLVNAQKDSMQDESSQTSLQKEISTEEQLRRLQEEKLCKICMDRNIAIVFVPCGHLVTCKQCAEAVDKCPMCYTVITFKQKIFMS

Consider `COC(=O)[C@@]1(Cc2ccccc2)[C@H]2c3cc(C(=O)N(C)C)n(C[C@H](O)CO)c3C[C@H]2CN1C(=O)c1ccccc1`, for which the z-score in [1] was -0.876 and -0.976; in [2] it was 0.318 and -0.385; in [3] it was -0.76 and -1.07; in experiment [4], 0.112 and 0.416; in [5] it was -1.95 and 0.383; in [6] it was -1.04 and -0.162. Besides, the z-score is -0.0997 (inactive) and -0.187 (inactive) in [7]; -0.194 and -0.294 in [8]; -0.609 and -0.129 in [9]; -1.3 (inactive) and -0.848 (inactive) in experiment [10]; -0.777 and -0.734 in experiment [11]; 0.168 (inactive) and 1.78 (inactive) in experiment [12]. Further, the z-score in [13] was -0.939 (inactive) and -0.957 (inactive); in experiment [15], 1.32 (inactive) and 0.15 (inactive); in experiment [16] it was 1.03 (inactive) and -0.204 (inactive); in experiment [17] it was 0.146 (inactive) and -0.785 (inactive); in experiment [18], -0.121 (inactive) and -0.352 (inactive); in [19] it was -0.205 and -0.62. In addition, the composite z-score in experiment [14] was -0.402 (inactive) and 0.547 (inactive); in [20], 0.333 and 0.107.

In the case of `O=C1NC(=O)C2C1C=CC(C(O)c1ccc([N+](=O)[O-])cc1)N2Nc1ccc(Cl)cc1Cl` (stereo not given), the z-score in experiment [1] is 0.953 and 1.59; in experiment [2] it was 0.0938 and 0.263; in experiment [3], 0.949 and 1.79; in [4], -0.251 and 0.596; in [5], -0.194 and 0.932; in [6], -0.115 and -0.654. In addition, the z-score in experiment [7] was -0.833 (inactive) and -0.57 (inactive); in experiment [8] it was -0.314 and -0.905; in [9] it was 0.319 and 2.28; in experiment [10], 0.303 (inactive) and 0.766 (inactive); in experiment [11], -1.01 and 0.266; in [12], -8.52 (active) and -8.8 (active). The z-score in experiment [13] was 0.52 (inactive) and -0.103 (inactive); in experiment [15] it was 2.4 (inactive) and 2.49 (inactive); in experiment [16] it was -0.728 (inactive) and -1.12 (inactive); in experiment [17], -0.0259 (inactive) and 0.6 (inactive); in experiment [18], -0.568 (inactive) and 0.615 (inactive); in experiment [19], 0.425 and 0.122. Also, the composite z-score is -0.87 (inactive) and -1.11 (inactive) in [14]; -0.0102 and 0.0975 in [20].

As to `CCCCN1CC=CC23O[C@@H]4C=CCCOC(=O)C4[C@H]2C(=O)N(C(C)CO)[C@@H]3C1=O` (stereo not given in full), the z-score in [1] is -0.301 and -0.336; in [2], -0.457 and -0.57; in experiment [3], -0.469 and -0.612; in experiment [4], 1.07 and 0.893; in [5], -0.736 and -0.717; in experiment [6] it was -0.494 and -0.753. Further, the z-score is -0.433 (inactive) and -0.828 (inactive) in experiment [7]; -0.129 and 0.0982 in experiment [8]; -0.686 and -0.347 in [9]; 0.237 (inactive) and -0.595 (inactive) in [10]; 0.169 and -0.388 in experiment [11]; -0.288 (inactive) and 1.12 (inactive) in experiment [12]. The z-score in experiment [13] is -0.201 (inactive) and -0.715 (inactive); in experiment [15], 0.329 (inactive) and 0.137 (inactive); in experiment [16] it was -0.891 (inactive) and 1.05 (inactive); in [17], 0.0926 (inactive) and -0.474 (inactive); in experiment [18], -0.25 (inactive) and -0.564 (inactive); in experiment [19], -0.157 and -0.53. In addition, the composite z-score in experiment [14] was -0.755 (inactive) and -2.42 (inactive); in [20], -0.0062 and 0.744.

Turning to `C[N+](C)(C)CCCCNC(=O)[C@H]1C[C@H]2C(=O)N[C@@H](CCCC[N+](C)(C)C)C(=O)N2[C@H]1c1ccc(O)cc1`, the z-score in experiment [1] is -0.231 and -0.502; in experiment [2] it was -1.46 and 0.308; in experiment [3] it was -0.905 and -1.22; in [4] it was -0.088 and -0.298; in experiment [5], -0.598 and -0.804; in experiment [6], -0.982 and -1.85. Also, the z-score in [7] was -0.258 (inactive) and -0.841 (inactive); in [8], 0.629 and -0.808; in experiment [9], -0.588 and -0.423; in experiment [10], -0.471 (inactive) and -0.706 (inactive); in [11] it was -0.168 and 0.0318; in experiment [12], 0.889 (inactive) and 0.811 (inactive). Further, the z-score in experiment [13] is -0.531 (inactive) and -0.416 (inactive); in [15], 0.227 (inactive) and 2.5 (inactive); in experiment [16], 0.659 (inactive) and 0.409 (inactive); in experiment [17], 0.0769 (inactive) and -0.869 (inactive); in experiment [18], 0.0835 (inactive) and -1.41 (inactive); in experiment [19], -0.891 and -1.06. Moreover, the composite z-score is -29.8 (active) and -29.4 (active) in [14]; 0.104 and 0.0015 in [20].

With `Cc1ccc(S(=O)(=O)OC[C@@H]2CN3[C@@H](CC[C@@H](C)[C@@H]3c3ccc(Br)cc3)C(=O)O2)cc1`, the z-score is -0.251 and 0.0448 in experiment [1]; 0.0273 and 0.503 in experiment [2]; 0.462 and 0.028 in [3]; -0.644 and 0.185 in experiment [4]; -0.341 and -0.294 in experiment [5]; -0.735 and 0.438 in experiment [6]. In addition, the z-score in experiment [7] is -0.303 (inactive) and 0.303 (inactive); in experiment [8], -0.883 and -0.68; in experiment [9] it was 0.925 and 0.523; in experiment [10] it was -0.474 (inactive) and 0.371 (inactive); in [11] it was -0.928 and 0.711; in experiment [12] it was 0.212 (inactive) and 0.117 (inactive). In addition, the z-score was 0.0032 (inactive) and 0.781 (inactive) in [13]; 0.487 (inactive) and -0.139 (inactive) in experiment [15]; -0.0273 (inactive) and 0.72 (inactive) in experiment [16]; 0.393 (inactive) and -1.04 (inactive) in [17]; 0.521 (inactive) and -0.956 (inactive) in experiment [18]; -0.109 and 0.607 in [19]. The composite z-score in [14] was -0.559 (inactive) and 0.188 (inactive); in experiment [20] it was 1.69 and -0.0599.

In the case of `C=CCN(CCCCC)C(=O)C1N(CCOCCO)C(=O)C2C(C(=O)O)C3C=CC21O3` (stereo not given), the z-score was -0.178 and -0.126 in experiment [1]; 0.21 and -0.603 in experiment [2]; -0.499 and -0.87 in [3]; 0.226 and 1.03 in experiment [4]; -0.361 and 0.133 in experiment [5]; -0.562 and -0.928 in experiment [6]. The z-score in [7] was -0.279 (inactive) and -0.227 (inactive); in experiment [8], 0.252 and 0.715; in experiment [9], 0.377 and 0.103; in [10], -0.529 (inactive) and -1.03 (inactive); in experiment [11], -0.541 and -0.785; in experiment [12] it was 0.709 (inactive) and 1.12 (inactive). Further, the z-score is -0.885 (inactive) and -1.41 (inactive) in experiment [13]; -0.553 (inactive) and -0.469 (inactive) in experiment [15]; 0.892 (inactive) and 0.451 (inactive) in experiment [16]; -0.649 (inactive) and -0.537 (inactive) in experiment [17]; -0.496 (inactive) and -0.506 (inactive) in experiment [18]; -0.724 and -0.899 in [19]. The composite z-score in experiment [14] was 1.39 (inactive) and -0.109 (inactive); in experiment [20] it was -0.113 and -0.124.
